In the library only some 21% were active in any assay of this set; here they are far more common.
Pf growth 96h = Primary qHTS for delayed death inhibitors of the malarial parasite plastid, 96 hour incubation | P. falciparum luciferase reporter growth, 96 h | Potency, µM (series often up to 28.7 µM), for the others: at the highest dose activity change, negative = inhibition, hits mostly inhibitors | 320,000 tested, 6.9% active | AID 504834, 2011; also: potency is read from the fitted curve at half-maximal effect; % is scaled to controls: 0 for no effect and ±100 for the full control effect
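Two parasite generations (96 h, 37 C, 5% CO2) of compound exposure in infected erythrocytes (0.05% parasitemia, 2% hematocrit). Luciferase-reporter P. falciparum; decreased luminescence indicates inhibited growth, aimed at apicoplast-acting delayed death.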
Pf growth 48h = Primary qHTS for delayed death inhibitors of the malarial parasite plastid, 48 hour incubation. P. falciparum luciferase growth in erythrocytes, 48 h. Potency, µM (highest dose often 28.7 µM), for inactives: at the highest dose activity change, negative = inhibition, most hits filed as inhibitors. 310,000 tested, 5.9% active; also: potency is read from the fitted curve at half-maximal effect; % is scaled to controls: 0 for no effect and ±100 for the full control effect
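Luminescence readout; reporter = integrated firefly luciferase in P. falciparum. RBC culture at 2% hematocrit, 0.1% parasitemia final, 37 C/5% CO2; decreased signal taken as growth inhibition.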
CHX counter = Cycloheximide Counterscreen for Small Molecule Inhibitors of Shiga Toxin; cell reporter, cycloheximide protein synthesis inhibition counterscreen; max response, %; 300,000 tested, 12% active; AID 2314, 2010; in the data active = max response mostly above about 13%, no sharp cut-off; inactive = mostly below about 14%; also: read at 38.3 µM for the half of the compounds with a filed dose; 0% is about no effect
HCV inh = qHTS Assay for Inhibitors of Hepatitis C Virus (HCV); AID 651820, 2012; Huh7.5.1 HCVcc-Cre infection, luciferase reporter, 44 h; Potency, µM (doses to about 41.8 µM), inactives show top-dose activity change, negative = inhibition, hits mostly inhibitors; 340,000 tested, 3.4% active; also: potency is read from the fitted curve at half-maximal effect; % is scaled to controls: 0 for no effect and ±100 for the full control effect
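Reporter virus HCVcc-Cre (~0.5 moi) infects cells exposed to compound; seeding density 1,000 cells/well with 4 h settling beforehand. Luminescence, 15 sec read, taken 44 h post-infection following a 15 min RT substrate incubation.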
AMA1-RON2 inh = qHTS for Inhibitors of AMA1-RON; Towards Development of Antimalarial Drug Lead: Primary Screen. Potency, µM (doses to about 58.2 µM), without a hit: at the highest dose activity change, negative = inhibition, usual class: inhibitors. Plasmodium falciparum AMA1 (3D7) - RON2 peptide interaction. 360,000 tested, 0.2% active. AlphaScreen AMA1-biotinylated RON2 peptide binding;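 also: potency is read from the fitted curve at half-maximal effect; 0% = vehicle wells and -100% = peptide control; nearly all actives have a fitted effect of over 45% in size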
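AMA1 (3D7) with his tag at 25 nM final met compounds first, then biotinylated RON2 peptide at 25 nM; detection used donor plus acceptor beads, 10 µg/mL apiece, read by AlphaScreen after 30 min at room temperature.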
Shiga inhibitor = A qHTS for Small Molecule Inhibitors of Shiga Toxin. inhibition, % at 38.7 µM. Vero cells, Shiga toxin protein synthesis inhibition reporter. 290,000 tested, 9.2% active; in the data active = inhibition mostly above about 28%, no sharp cut-off; inactive = mostly below about 43%; also: 0% is about no effect
Active calls of the source: *; i = inactive; ? = inconclusive; . = no result given; + = active, no number; ! = not confirmed by another sample; [ ] = remark or other dose. Unless noted, calls follow the shape of the dose curve; as a rule, active = well fitted curve in the direction sought with a large enough effect; inconclusive = small, poorly fitted or top-dose-only effect, or another doubt; inactive = no such curve, though single readings can be large; an effect the other way counts as inactive or inconclusive.

SMILES	Pf growth 96h	Pf growth 48h	CHX counter	HCV inh	AMA1-RON2 inh	Shiga inhibitor
CC(=O)Nc1ccc(C#Cc2ccc(NC(C)=O)cc2)cc1	72.1%	47.0%	33.6*	-5.5%	-0.4%	67.8*
Cc1nc2sc3c(c2c2nnc(SCC(=O)NCc4ccco4)n12)CCCC3	16.3%	-13.0%	27.6*	-9.9%	-7.6%	+
Nc1nc2n(n1)C(c1cccc(Cl)c1)CC(c1ccc(F)cc1)N2 (stereo not given)	?	.	-8.3	9.5%	6.4%	-12.9
O=C(NCCc1ccc(Cl)cc1)Nc1ccc(Cl)cc1	-15.6%	-0.6%	12.8	-2.1%	14.1%	43.5*
O=C(CCN1CCN(c2ccccc2)CC1)Nc1cccc(Br)c1	?	?	-7.1	-8.2%	-10.0%	-14.0
COc1cc(C2N=C(c3ccccc3)NO2)cc(Br)c1O (stereo not given)	33.7%	15.3%	10.2*	0.2%	2.9%	19.4
Cc1ccsc1C1C=C(c2cccc(Br)c2)Nc2ncnn21 (stereo not given)	11.7µM*	0.5%	-4.1	-22.9%	-1.0%	-18.0
C=C(C)COc1ccc(-c2nc(N)ncc2-c2ccc(OC)cc2)c(O)c1	-6.1%	?	-6.1	?	.	-2.2
Cc1occc1C(=O)Nc1nccs1	?	24.1%	7.7	13.1%	0.0%	34.4
O=C(NCCc1ccccc1)C1CCN(S(=O)(=O)N2CCC3(CC2)OCCO3)CC1	54.6%	-14.2%	-2.9	19.9%	11.6%	1.2
COc1c(N2CCN(C(=S)Nc3ccc(F)cc3)C(C)C2)c(F)cc2c(=O)c(C(=O)O)cn(C3CC3)c12 (stereo not given)	?	?	-2.3	-10.7%	-8.1%	-6.3
O=C([C@H](Cc1ccc(O)cc1)n1cc(CCO)nn1)N1CCNCC1	90.6%	52.4%	1.1	12.5%	-0.9%	-11.2
O=C(O)c1c[nH]c2c([N+](=O)[O-])cccc2c1=O	.	.	.	2.8%	-18.7%	.
Cc1ccc(C(O)(C(=O)NNc2ccc3ccccc3n2)c2ccc(C)cc2)cc1	?	?	13.0*!	?	59.8%	-3.4
COc1cccc(C(=O)c2c[nH]c(C(=O)NCCCN3CCOCC3)c2)c1	2.0%	-13.6%	6.9	6.2%	3.1%	13.5
O=C(CC1SC(N2CCCCC2)=NC1=O)Nc1cccc(C(=O)Nc2ncccc2O)c1 (stereo not given)	?	-4.9%	.	17.2%	60.8%	.
CCCCC(=O)Nc1ccnc(-c2cccnc2)n1	69.7%	14.3%	-1.2	-20.9%	-0.7%	-5.2
Cc1ccc(N2CC(C(=O)N3CCN(c4ccccn4)CC3)CC2=O)cc1 (stereo not given)	.	.	.	-10.7%	4.7%	.
COc1ccccc1OCC(=O)NNC(=O)Nc1ccc(Cl)cc1	-28.0%[5.75 µM]	-5.5%	-1.9	-24.9%	62.8%	12.3
OC1(c2ccc(Cl)cc2)CN(c2ccccc2)C2=[N+]1CCS2 (stereo not given)	?	?	8.7	12.6µM*	-21.2%	-16.9
COc1cccc(/C=N/Nc2cc(-n3nc(C)cc3-c3ccccc3)ncn2)c1O	-13.7%	5.86µM*	-3.8	5.62µM*	62.6%	-12.2
Cc1ccc2oc(C(=O)NCc3ncc(C)[nH]3)c(C)c2c1	4.5%	-9.6%	11.4	-7.6%	-11.1%	-7.2
Cn1ncc2c(Nc3cccc([N+](=O)[O-])c3)ncnc21	-1.7%	29.3%	-6.1	0.2%	-3.0%	-4.7
CCN(CC)C(=O)COc1ccc2oc(-c3ccco3)cc(=O)c2c1	?	?	19.2*	11.1%	6.5%	31.5
O=C(CSc1nnnn1-c1ccc2c(c1)OCCO2)OC1CCCCC1	?	17.5%	33.8*	9.1%	17.9%	102.4*
SMILES	Pf growth 96h	Pf growth 48h	CHX counter	HCV inh	AMA1-RON2 inh	Shiga inhibitor
CCCCCOCC1CC(C/C(C)=N/Nc2nc(-c3ccccc3)cs2)C(=O)O1 (stereo not given)	58.8%	?	27.0*	13.3%	-2.0%	69.2*
Cc1ccccc1N1CCN(C2CCCN(C(=O)c3noc4c3CCCC4)C2)CC1 (stereo not given)	?	-8.3%	-1.3	?	-15.1%	-36.1
O=C(COC(=O)c1ccccc1C(=O)c1ccc(Cl)c([N+](=O)[O-])c1)NC1CCCCCC1	-21.3%	.	-2.6	12.6µM*	-7.5%	-10.7
CCN(CC)S(=O)(=O)c1ccc(OC)c(NC(=O)COc2ccc3c(C)cc(=O)oc3c2)c1	2.62µM*	?	-4.8	?	0.4%	-8.6
c1ccc(C(c2ccccc2)c2noc(CN3CCN(C4CCCC4)CC3)n2)cc1	-16.0%	?	-1.0	-8.7%	-4.2%	-0.8
CCOC(=O)[C@H]1[C@H]2COc3cc(OC)ccc3[C@@H]2N2C(=O)N(c3ccc(Cl)cc3)C(=O)[C@@]12C	5.22µM*	-94.5%	-0.6	-22.1%	-15.8%	-5.2
COc1ccc(NC(=O)Cc2coc3cc(C)ccc23)cn1	?	16.2%	21.5	-5.0%	-11.8%	68.6*
COc1cccc(/C=N/NC(=O)c2cc3cc([N+](=O)[O-])ccc3s2)c1O	?	4.15µM*	1.2	?	35.2%	-11.0
COc1ccc(-n2c(C)cc(C(=O)CSc3ccc(NC(C)=O)cc3)c2C)cc1	-0.9%	?	29.4*	-6.4%	-9.3%[11.6 µM]	69.5*
CC(=O)CCc1c(C)c2cc(C)ccc2[nH]c1=O	-22.5%	5.6%	32.7*	-5.1%	4.6%	48.4
Cc1csc(NC(=O)CSc2sc3c(O)cc(=O)[nH]c3c2C#N)n1	2.08µM*	27.8%	3.6	6.5%	?	18.4
COc1ccc(CNC(=O)COc2ccc(S(=O)(=O)N3CCOCC3)cc2C)cc1	?	-0.2%	-9.5	-24.2%	-1.5%	-2.2
CN(c1ccccc1)S(=O)(=O)c1cccc(NC(=O)c2ccncc2)c1	?	-11.3%	-2.0	10µM*	-6.9%	-2.5
CC1=C(C(=O)OC(C)(C)C)C(c2ccco2)C(C#N)=C(N)O1 (stereo not given)	2.08µM*	0.1%	-5.7	-13.2%	1.0%	-23.2
CCCS(=O)(=O)N1CCCC(c2nc(-c3cccc(OC)c3)no2)C1 (stereo not given)	-2.0%	28.8%	17.8*	.	-6.5%	44.7
OC(CCN1CCC2CCC(C2)C1)c1ccc(Br)cc1 (stereo not given)	.	.	.	31.6µM*	1.6%	.
O=C(OC(C(=O)Nc1cccc(C(F)(F)F)c1)c1ccccc1)C1CCCCC1 (stereo not given)	6.57µM*	?	0.7	-6.6%	27.7%	22.1
Cn1c(SCc2ccccc2)nc2ccsc2c1=O	-169.9%	?	17.5	10µM*	-7.1%	20.4
Cc1csc(NC(=O)c2cn3ccccc3n2)n1	-0.1%	51.0%	-2.7	3.6%	74.5%	-18.0
CCc1ccc(-n2c(SCC(=O)NC3CCS(=O)(=O)C3)nc3ccccc3c2=O)cc1 (stereo not given)	?	-18.7%	.	-6.4%	3.9%	.
CSc1ccc(NC(=O)C(C)N2CCN(C)CC2)cc1 (stereo not given)	11.6%	3.7%[0.00184 µM]	-2.2	11.8%	?	-8.5
O=C(c1ccco1)N1CCN(S(=O)(=O)c2ccc(Oc3ccccc3)cc2)CC1	-24.6%	-11.7%	-0.1	14.1µM*	-10.8%	9.5
Cc1ccc2c(C)c3ccc4ccccc4c3c[n+]2c1	.	.	.	12.6µM*	8.2%	.
O=C(COc1cccc(Cl)c1)NCC(c1cccs1)N1CCOCC1 (stereo not given)	?	?	.	4.8%	9.8%	.
